Sampled rows, rich in hits. Any-hit rate of the full collection: about 17%.
TDP1 cell noCPT – qHTS for Inhibitors of human tyrosyl-DNA phosphodiesterase 1 (TDP1): qHTS in cells in absence of CPT; DT40 Tdp1-/- hTDP1 cells, no CPT, ATP luminescence, 48 h; Potency, µM (titrated, usually from 46.2 µM), usual class: inhibitors; actives 15% (n = 420,000); AID 686978, 2013; further: nearly all actives have a fitted effect of over 55% in size
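Seeded 400 DT40-hTDP1 cells/well (vehicle DMSO, no 20 nM CPT); pinned compounds; ≥48 hr at 37 °C; CellTiter-Glo luminescence as viability measure.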
TDP1 inh – qHTS Assay for Inhibitors of Tyrosyl-DNA Phosphodiesterase (TDP1) | Tyrosyl-DNA phosphodiesterase 1 (Homo sapiens), Q9NUW8 | recombinant TDP1, AlphaScreen DNA substrate cleavage | Potency, µM (highest dose often 130 µM), hits mostly inhibitors | actives 0.28% (n = 350,000); further: nearly all actives have a fitted effect of over 40% in size
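Steps: enzyme plus compound, 15 min RT; add biotin/phosphotyrosine-FITC oligonucleotide (15 nM final), react 5 min; add donor/acceptor beads (10 ug/ml final), 10 min; read AlphaScreen. Tdp1 at 1 nM final.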
ClpP mod – qHTS Assay for Activators of ClpP | Potency, µM (titrated, usually from 57.5 µM) | purified B. subtilis ClpP, FRET peptide cleavage, 20 min | actives 1.9% (n = 340,000) | ATP-dependent Clp protease proteolytic subunit (Bacillus subtilis (strain 168)), P80244 | AID 651965, 2013; active means well fitted falling curve with a large enough effect; inconclusive means small, poorly fitted or top-dose-only effect; inactive means no such curve, though single readings can be large or run the other way; further: the source files actives as falling curves though it sought activators and does not explain the sign; nearly all actives have a fitted effect of over 65% in size
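Buffer: 100 mM Tris/HCl pH8, 100 mM KCl, 0.05% low protease BSA, 2.5% glycerol, 0.01% Tween-20. ClpP 10 microg/mL final; 20 min RT; delta FRET normalized to ADEP and DMSO controls.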
DT40 TDP1 CPT – qHTS for Inhibitors of human tyrosyl-DNA phosphodiesterase 1 (TDP1): qHTS in cells in presence of CPT. chicken DT40 Tdp1-/-;hTDP1 cells + 20 nM CPT, ATP luminescence, 48 h. Potency, µM (highest dose often 46.2 µM), usual class: inhibitors. actives 12% (n = 420,000). AID 686979, 2013; further: nearly all actives have a fitted effect of over 55% in size
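Chicken DT40 Tdp1-/- cells stably complemented with human TDP1 were seeded at 400 cells/well in medium containing 20 nM camptothecin, exposed to pin-transferred compounds, and grown at 37 °C for at least 48 hr. Viability was read as ATP luminescence.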
Of the large screens only hits and unclear results are named; the others gave an inactive call. Unless noted, the call rests on the fitted dose curve; in most records, active means well fitted curve in the direction sought with a large enough effect; inconclusive means small, poorly fitted or top-dose-only effect, or another doubt; inactive means no such curve, though single readings can be large; an effect the other way counts as inactive or inconclusive.

Cc1cccc(/C=C/c2cccs2)n1	TDP1 cell noCPT 0.631µM, DT40 TDP1 CPT 1.12µM (no result: TDP1 inh)
O=C(Nc1ccccc1Br)c1ccccc1-c1ccccc1	TDP1 cell noCPT 6.5µM, DT40 TDP1 CPT 5.8µM
COCCn1c(C)cc(C(=O)COc2cccnc2[N+](=O)[O-])c1C	DT40 TDP1 CPT inconclusive
Clc1ccc(-c2csc3ncnc(Cl)c23)cc1	TDP1 cell noCPT 16µM, DT40 TDP1 CPT inconclusive (no result: ClpP mod)
O=C(NN=C1CCCC1)c1ccccc1OCc1ccc(Cl)cc1	TDP1 cell noCPT inconclusive (no result: ClpP mod)
COCCCn1c(N)c(-c2nc3ccccc3n2C)c2nc3ccccc3nc21	TDP1 cell noCPT 23.1µM, DT40 TDP1 CPT 25.9µM
CCn1cc(C(=O)NN)c(=O)c2cc(F)c(N3CCN(C)CC3)cc21	none (no result: TDP1 inh)
O=C(Cn1ccnc1[N+](=O)[O-])NCCO	none (no result: ClpP mod)
c1ccc(-c2ccccc2OCCOCCN2CCCCC2)cc1	TDP1 cell noCPT inconclusive, DT40 TDP1 CPT 23µM
Cc1ccc2c(c1)C(=O)C(=O)N2c1ccc(Cl)cc1	TDP1 cell noCPT inconclusive, DT40 TDP1 CPT inconclusive
CCc1ccc(-n2c(=O)c3cccnc3n2CC(=O)Nc2ccccc2C(F)(F)F)cc1	TDP1 cell noCPT inconclusive, DT40 TDP1 CPT inconclusive (no result: TDP1 inh)
N#CC1=C(N)NC(SCc2ccccc2)=C(C#N)C12CCCC2	TDP1 cell noCPT 18.4µM, ClpP mod inconclusive, DT40 TDP1 CPT inconclusive
CSCCC(NC(=O)COc1ccccc1)C(=O)OC(C)C(=O)Nc1ccccc1C (configuration not stated)	none
CC1(C)CC(=O)C2=C(C1)NC(=O)CC2	none (no result: TDP1 inh)
CCC(=O)c1c[nH]c(C(=O)NCc2ccco2)c1	none
O=C1CC[C@@H](CN(Cc2ccccc2)Cc2cn[nH]c2-c2cc3ccccc3o2)N1	TDP1 cell noCPT 16.4µM, DT40 TDP1 CPT 25.9µM
O=C(NCCCN1CCOCC1)c1cc2c(s1)-c1ccccc1OC2	none
CC1C(=O)N2CCCc3cc(NC(=O)c4ccccc4Br)cc1c32 (configuration not stated)	none
CCN(CC)C(=O)Cn1ncc2c1-c1ccccc1OC2	TDP1 cell noCPT inconclusive
CN(NC(=O)c1ccccc1F)c1ncccc1[N+](=O)[O-]	none
Cc1ccccc1Nc1cc(C(=O)NC2CCC(C)CC2)c2ccccc2n1 (configuration not stated)	TDP1 cell noCPT 12µM, ClpP mod inconclusive, DT40 TDP1 CPT 16µM
CC(=O)Nc1cc(Cl)ccc1OS(=O)(=O)c1ccc(C)cc1	TDP1 cell noCPT inconclusive
COc1cc(/C=N\NC(=O)c2ccc(Cl)cc2)ccc1Oc1ccc([N+](=O)[O-])cn1	none
COc1ccc(COc2cc(-c3cccc(OC)c3)nc3ccc(NC(=O)c4ccc(Cl)cc4)cc23)cc1	TDP1 cell noCPT 16µM, DT40 TDP1 CPT inconclusive
Cc1ccc(CNC(=O)C2(CC(C)C)C=CCN2C(=O)c2ccccc2)o1 (configuration not stated)	none (no result: TDP1 cell noCPT, ClpP mod, DT40 TDP1 CPT)
CCOC(=O)C1(CCc2ccccc2)CCN(C(=O)C(C)n2cncn2)CC1 (configuration not stated)	none (no result: ClpP mod)
CCOc1cc2[nH]c(=O)n(CCCN3CCCC3=O)c(=O)c2cc1OCC	ClpP mod 11µM
COc1ccc(N2C(=O)CCSC23C(=O)N(Cc2ccc(F)cc2)c2ccccc23)cc1Cl (configuration not stated)	TDP1 cell noCPT 8.2µM, DT40 TDP1 CPT 9.2µM
CC(C)c1nc(SCC(=O)Nc2ccc(N(C)C)cc2)c2ccccc2n1	TDP1 cell noCPT inconclusive, DT40 TDP1 CPT 23µM
CCCCNC(=O)C1(C)CCN1C(=O)c1cc(-c2cccs2)oc1C (configuration not stated)	TDP1 cell noCPT 3.7µM, DT40 TDP1 CPT 1.6µM (no result: TDP1 inh)
COc1ccc(/C=C/C(=O)Nc2ccc3nc(N4CCCCC4)cc(C)c3c2)cc1OC	TDP1 cell noCPT 2.59µM, DT40 TDP1 CPT 2.91µM
Nc1ncc(S(=O)(=O)NCc2ccc(Cl)cc2)cn1	none
C=CCOc1ccc(C[C@H](N)C(=O)NC[C@H]2O[C@@H](n3cc(C)c(=O)[nH]c3=O)C[C@@H]2O)cc1	none (no result: TDP1 inh)
CC(=O)Nc1ccc(/C(C)=N/Nc2nc(N3CCOCC3)nc(N3CCOCC3)n2)cc1	TDP1 cell noCPT 15µM, DT40 TDP1 CPT inconclusive (no result: ClpP mod)
O=[N+]([O-])c1cccn2cc(-c3ccc(Br)cc3)nc12	TDP1 inh 40µM, ClpP mod inconclusive
CCN1C(=O)[C@H]2[C@@H](c3ccc(-c4ccc(Cl)c(Cl)c4)c(OC)c3)N[C@@](C)(C(=O)OC)[C@H]2C1=O	TDP1 cell noCPT 6.5µM, ClpP mod inconclusive, DT40 TDP1 CPT 4.6µM
CC1CC(C)CN(CCOCCSc2ccc(Cl)cc2)C1 (configuration not stated)	TDP1 cell noCPT 16µM, DT40 TDP1 CPT 21µM (no result: ClpP mod)
O=C(O)c1sccc1Oc1ccc(NS(=O)(=O)c2ccc(Cl)cc2)cc1	none (no result: TDP1 inh)
C=C(Br)Cn1c(CC)nc2ccccc21	TDP1 cell noCPT inconclusive
Cc1ccc(CNC(=O)Cn2c3ncccc3c(=O)n2-c2ccc(C)cc2)cc1	TDP1 cell noCPT inconclusive, ClpP mod inconclusive, DT40 TDP1 CPT 21µM
O=C(O)CCS(=O)(=O)c1cccc2cccnc12	none
CCc1ccc(OCc2nc(-c3ccc(OC)cc3)no2)c(Br)c1	TDP1 cell noCPT inconclusive
O=S(=O)(c1ccc(N2CCN(S(=O)(=O)c3ccccc3)CC2)nc1)N1CCCC1	none (no result: ClpP mod)
COc1ccc(-c2csc(N3CCN(c4cc(C)nc5ccccc45)CC3)n2)cc1OC	TDP1 cell noCPT 14.6µM, DT40 TDP1 CPT 14.6µM
Cc1ccc(C)c(Nc2nn3c(=O)c4ccc(C(=O)N(C)Cc5ccccc5)cc4nc3s2)c1	TDP1 cell noCPT 21µM, ClpP mod inconclusive, DT40 TDP1 CPT 9.2µM
COc1ccc(Br)cc1CNC(=O)CN1C(=O)CSc2ccc(S(=O)(=O)N3CCOCC3)cc21	TDP1 cell noCPT inconclusive, DT40 TDP1 CPT inconclusive
CC(C)CNC(=S)N1CCN(c2nc(-c3ccc(Cl)cc3)cs2)CC1	TDP1 cell noCPT 16µM, DT40 TDP1 CPT inconclusive (no result: TDP1 inh, ClpP mod)
CCCCN(CC)CCNC(=O)C1CCCN(c2ncnc3onc(C)c23)C1 (configuration not stated)	none
Cc1ccccc1S(=O)(=O)Cc1ccc(C(=O)N2CCN(c3cccc(Cl)c3)CC2)o1	TDP1 cell noCPT 4.61µM, DT40 TDP1 CPT 4.11µM
O=c1c2c(nc3c(-c4cccc5ccccc45)c[nH]n13)CCC2	TDP1 cell noCPT inconclusive, ClpP mod 11µM, DT40 TDP1 CPT 25µM
Cc1ccc(Cl)cc1N1CCN(C(=O)CN(C2CCCCC2)S(C)(=O)=O)CC1	TDP1 cell noCPT 8.2µM, DT40 TDP1 CPT 14.6µM
Cc1ccc(S(=O)(=O)N2CCC(=O)N(CCOCc3cccc(F)c3)CC2)cc1	TDP1 cell noCPT inconclusive

Source: PubChem BioAssay
